Screening data from PubChem BioAssay.
D1 ag: activates the human D1 dopamine receptor; P21728; HEK293 T-REx D1 cells, calcium flux, agonist mode; activation, % at 2 µM; 360,000 tested, 1% active; further: 0% is about no effect
Target sequence (P21728 whole entry, looked up): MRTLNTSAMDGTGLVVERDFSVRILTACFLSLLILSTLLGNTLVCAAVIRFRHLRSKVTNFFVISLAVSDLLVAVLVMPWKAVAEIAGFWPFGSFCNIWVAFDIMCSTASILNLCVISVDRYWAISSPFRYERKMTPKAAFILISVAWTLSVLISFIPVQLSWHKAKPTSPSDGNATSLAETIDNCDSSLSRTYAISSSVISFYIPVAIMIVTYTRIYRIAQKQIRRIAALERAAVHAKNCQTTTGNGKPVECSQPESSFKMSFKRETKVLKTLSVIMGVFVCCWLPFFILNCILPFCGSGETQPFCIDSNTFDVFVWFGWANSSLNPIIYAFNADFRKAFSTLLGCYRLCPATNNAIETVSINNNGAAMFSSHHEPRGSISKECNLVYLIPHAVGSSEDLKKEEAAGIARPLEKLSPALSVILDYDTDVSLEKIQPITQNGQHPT
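Inducible HEK293 T-REx D1 cells, force-coupled to calcium signalling, were plated at 4000 cells/well with tetracycline and held overnight at 30 C. After no-wash calcium dye loading, compound-evoked calcium rise over 180 s flagged agonists.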
TRHR PAM: allosterically enhances the human TRH receptor; P34981; TRHR cells, fluo-8 calcium fluorescence, EC20 TRH enhancement; enhancement, % at 2 µM; 360,000 tested, 0.66% active; AID 493056; in the data active means enhancement above about 30%; further: 0% is about no effect
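Enhancer read-out: after compound pinning and an initial kinetic agonist-mode read, an EC20 of TRH (10 nM final) was injected and fluo-8 calcium signal (Ex 480/Em 530) followed at 1 s/cycle for 100 cycles in TRHR-expressing cells.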
D1 PAM: potentiators of human D1 dopamine receptor; HEK293 TREx D1 cells, calcium flux, dopamine EC20 potentiation; potentiation, % at 10 µM; 360,000 tested, 0.036% active; AID 504651; in the data active means potentiation above about 30%; further: 0% is about no effect
TRHR ag: agonists of human TRH receptor | P34981 | TRHR cells, calcium flux fluo-8, FDSS agonist mode | activation, % at 2 µM | 360,000 tested, 0.18% active; further: 0% is about no effect
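TRHR-expressing cells, plated overnight in medium with 10% serum, were loaded with fluo-8 calcium dye at room temperature. After a 10 s baseline, library compound was pin-added and calcium release was recorded kinetically (ex 480/em 530) as agonist response.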
D1 antag: human D1 dopamine receptor antagonism; P21728; HEK293 TREx D1 cells, calcium flux, dopamine EC80; stronger effect = lower value; activity change, negative = inhibition, % at 10 µM; 360,000 tested, 3.2% active; in the data active means activity change below about -30%; further: on the % scale 0 is the no-effect control and ±100 the full control effect
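Kinetic fluorescence of a calcium dye serves as the read-out. D1-expressing Hek293 Trex cells, induced overnight at 30 C, are exposed to compound for 180 s before an EC80 dopamine addition, then read 180 s further.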
* = called active by the depositor; · = no result given. A selection: hits, their analogues and other compounds. The true share with any hit is near 4.7%. Unless noted, no stated cut-off is given here; in the data, active means activation above about 30%; inactive means the rest.

SMILES	D1 ag	TRHR PAM	D1 PAM	TRHR ag	D1 antag
CCCN1C(=O)c2cccc3c(N4CCCCC4)ccc(c23)C1=O	63.3*	7.5	-3.1	21.5	7.9
COc1ccc(NS(=O)(=O)c2cc(N/C(=N\S(=O)(=O)c3ccccc3)c3ccc(F)cc3)ccc2Cl)cc1	7.7	-0.5	-0.3	1.3	-38.4*
Cc1c(C(=O)Nc2ccc(S(=O)(=O)N(C)C3CCN(C)CC3)cc2)oc2ccccc12	32.2*	-2.4	-5.5	0.8	-29.6
O=C(COc1cccc2ccccc12)N/N=C/c1ccccc1OCc1ccc(C(=O)O)cc1	36.2*	-5.4	1.4	0.2	-6.3
COc1ccc(CCNc2ncnc3c2cnn3-c2ccc(F)cc2)cc1	-2.1	-7.9	-3.5	0.3	-38.1*
CC(C)c1ccccc1NC(=O)CNCCc1ccc(C(F)(F)F)cc1	35.6*	-1.6	-1.9	0.9	-1.0
COc1ccc(C2(C)NC(=O)N(CC(=O)Nc3cccnc3Cl)C2=O)cc1 (stereo unspecified)	16.9	-12.1	-1.4	4.1	15.9
CN(C)c1ccc(C(=S)N2CCN(c3ccc([N+](=O)[O-])cc3)CC2)cc1	0.9	0.8	-3.8	-0.5	-32.0*
COc1cccc(C2=NS(=O)(=O)N(C)C(C(=O)Nc3cccc(O)c3)=C2)c1	4.0	-3.8	-3.6	0.1	-4.4
O=C(CNC(=O)c1ccncc1)OC(C(=O)Nc1cc(C(F)(F)F)ccc1Cl)c1ccccc1 (stereo unspecified)	1.3	3.1	4.7	0.6	21.3
Cn1cc(-c2cc3n(n2)CCC(=O)N3CC(=O)O)c2ccccc21	1.0	43.4*	-0.3	0.4	-24.2
Cc1ccc(N2CCN(C(=O)C3CCN(S(=O)(=O)c4ccc5c(c4)oc(=O)n5C)CC3)CC2C)cc1 (stereo unspecified)	12.2	-3.1	-3.1	-1.3	-44.4*
CCOc1ccc(-c2nnc3ccc(SCC(=O)Nc4nc5ccc(C)cc5s4)nn23)cc1	0.9	-2.2	-15.3	-0.7	-42.9*
Cc1ccc(NC(=O)Nc2c[nH]c(=O)[nH]c2=O)c(Cl)c1	3.4	6.7	-6.2	0.3	-16.0
CC(=O)Nc1cc(C(F)(F)F)ccc1Oc1cccc(Br)c1	30.3*	2.8	-11.8	-0.9	-5.1
C=Cc1cc2c(s1)c1cnn(Cc3ccccc3F)c(=O)c1n2C	1.6	-2.2	5.0	-1.2	13.2
C#CCOCCOCCOCCNc1nc(N2CCN(C(=O)[C@H](CCCCN)n3cc([C@@H](N)C(C)CC)nn3)CC2)nc(N2CCN(C(=O)[C@H](CCCCN)n3cc([C@@H](N)CO)nn3)CC2)n1 (stereo partly specified)	1.2	36.6*	2.4	0.4	18.4
Cc1cc(C)n2ncc(C(=O)Nc3ccc(Cl)c(Cl)c3)c2n1	-1.2	2.6	3.0	0.7	-4.6
O=C1NC(=O)C(c2ccccc2[N+](=O)[O-])=C1Nc1ccc(O)c(Cl)c1	1.2	-1.1	-10.4	0.8	-37.8*
COc1ccccc1N/C=C/C(=C(C#N)C#N)N(C)C	0.7	-2.5	-4.8	-0.9	-4.3
CN1/C(=C\C(=O)COC(=O)Cn2nnc(-c3ccccc3)n2)C(C)(C)c2ccccc21	6.3	-6.1	-5.0	1.7	-35.5*
O=C(CSc1nc2ccccc2c(=O)n1CC1CCCO1)NCC1CCCO1 (stereo unspecified)	0.5	1.8	-1.4	0.3	5.4
COCc1nn2c(N)c(-c3ccccc3)cnc2c1-c1ccccc1	1.8	3.6	-6.7	0.3	-35.0*
O=C(O)c1ccccc1OCCN1CCCC1=O	1.0	-4.2	6.8	0.6	-10.6
O=C(COC(=O)CCC1CCCC1)Nc1cccc(S(=O)(=O)N2CCOCC2)c1	1.3	-7.3	0.8	-0.6	-9.4
SMILES	D1 ag	TRHR PAM	D1 PAM	TRHR ag	D1 antag
COC(=O)c1cc(S(=O)(=O)NCc2ccccc2OC)cn1C	9.8	-1.4	-8.7	0.3	-47.5*
Cc1nc(SCC(=O)Nc2ccc3c(c2)OCCO3)nc(C)c1C	3.3	-5.8	10.9	-0.3	-3.6
CC(=O)CC(=O)Nc1cccc2c1CCCC2	4.2	3.8	-0.6	-0.2	7.1
COc1ccc(-c2cc(C(=O)NCCc3ccccc3)c3c(-c4ccccc4)[nH]nc3n2)cc1	3.3	-0.6	-0.9	0.3	-40.2*
Cc1ccc(C(OCC(O)CN2CCCCC2)c2ccccc2)cc1 (stereo unspecified)	3.0	1.0	-12.2	1.3	4.0
N=c1n(CCN2CCCCC2)c2ccccc2n1CC(O)COc1ccccc1 (stereo unspecified)	2.5	-3.3	-6.0	-0.3	-3.1
O=C(CSc1nnnn1-c1cccc2ccccc12)Nc1ccc(C(=O)O)cc1	9.3	3.0	-2.4	0.1	20.7
